Source: PubChem BioAssay AID588334 (Broad Institute, 2011)
About 2,300 (0.77%) of roughly 300,000 compounds were called active.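 Rule for the calls: active = mean activation of at least 80% with every replicate also reaching 80%; inconclusive = mean reaches 80% but some replicate falls short; inactive = the rest.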 The sample as a whole holds a higher share of actives than the screen did.

Test: activators of MITF-driven TRPM1 promoter reporter, primary screen, cell-based, SK-MEL-5, luciferase, single point (AID 588334);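 note: 0% = neutral control wells and 100% = parthenolide positive control wells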
Details: SK-MEL-5 TRPM1-promoter luciferase, 24 h; at 12.5 µM; stronger effect = higher value; % of positive control, neutral wells = 0

activation, inactive:
CC(=NNC(=O)c1ccncc1)c1ccc(Cl)c(Cl)c1 4.45%
O=C1CC(c2ccccc2)=NN1c1ccc([N+](=O)[O-])cc1 29.1%
CC(C)Cn1cnc2c(SCc3ccc(Cl)cc3)nc(N)nc21 12.1%
COC(=O)c1ccc(NC(=O)Nc2ccc(C)cc2)cc1 25.4%
Cc1cc(NC(=O)c2ccc(F)cc2)ccc1NC(=O)c1ccco1 10.4%
CCCN1CCN(C(=O)Cn2ncc3ccccc32)CC1 -0.935%
CCOC(=O)c1ccccc1OC(=O)Oc1ccccc1C(=O)OCC -22.1%
COC1=NC2=NCCN2C(OC)=N1 4.31%
C[C@@H]1NS(=O)(=O)c2cc(Cl)ccc2O[C@@H]1c1ccccc1 2.48%
CC(C)N(C(=O)[C@H]1C[C@H](CC(=O)NCCC2=CCCCC2)C(=O)N2CCc3c([nH]c4cc(CCC(=O)N(C)C)ccc34)[C@]12C)C(C)C 10.3%
Cc1nn(-c2ccccc2)c2c1C(c1cccc([N+](=O)[O-])c1)N(c1ccccc1)C(=O)N2 (stereo not given) -8.33%
O=C(NN=Cc1ccccc1O)NN=Cc1ccccc1O -21.8%
O=C(c1ccc(F)cc1)N1CCCC(c2nc(-c3cccs3)no2)C1 (stereo not given) -6.36%
COc1ccc(CC(=O)N[C@@H]2c3cc(OC)c(OC)cc3C[C@H]2OCc2ccccc2)cc1 -0.621%
COc1cccc(/C=N\Nc2nncc(-c3ccccc3)n2)c1 27.3%
CC(C)(C)c1ccc(/C=C/C(=O)NCCCn2ccnc2)cc1 -9.17%
CCNC(=O)N(CC)C[C@H]1N[C@@](CC)(C(=O)OC)[C@H]2C(=O)N(Cc3ccccc3)C(=O)[C@@H]12 0.033%
COc1ccc(Cn2cc(CN3CCS(=O)(=O)N(Cc4ccc(-c5cccc(Cl)c5)cc4)C(C)C3=O)nn2)cc1 (stereo not given) 0.982%
O=c1c(Cl)c(NC2CC2)cnn1-c1ccccc1 6.24%
O=C1C=C(NS(=O)(=O)c2ccccc2)C(=O)c2ccccc21 -65.5%
CC1CCN(C(=S)c2ccc(-c3ccc(Cl)cc3Cl)o2)CC1 28%
CSc1ccccc1NC(=O)c1ccc2c(c1)CCN2S(C)(=O)=O 25.3%
Cc1ccc(C(=O)Nc2ccccc2-c2ccccc2)cc1S(=O)(=O)Nc1ccccc1 3.07%
Cc1cccc(N2O[C@H]3C=CC2CCCC3)n1 63.6%
CC/C(=C\c1ccc(Cl)cc1)c1ccncc1 -3.21%
CN(C)C(CNC(=O)c1cc2ccccc2o1)c1ccccc1 (stereo not given) 1.76%
O=C(Cc1ccc(S(=O)(=O)N2CCOCC2)s1)Nc1ccc(Br)c(C(F)(F)F)c1 17.8%
Cc1cc(/C=C2\SC(=O)N(C)C2=O)c(C)n1-c1cccc(C(=O)O)c1 3.12%
CCN(CC)S(=O)(=O)c1cccc(NC(=O)c2ccc(S(=O)(=O)N3CCCC3)cc2)c1 -10.8%
O=[N+]([O-])c1ccc(NS(=O)(=O)c2ccccc2)c(Cl)c1 -5.26%
COc1ccc(NC(=O)/C(N=Nc2cccc(S(=O)(=O)Nc3ccc(SC(F)F)cc3)c2)=C(\C)O)cc1 -7.51%
Cc1cccnc1CC(C)NC(=O)c1cc(COc2cncc(Cl)c2)on1 (stereo not given) 51.4%
CC1C(C)N(C(=O)CCl)c2ccccc2N1C(=O)CCl (stereo not given) -89.8%
O=C(COC(=O)c1cccs1)NCc1cccs1 3.86%
O=C(Nc1ccccc1)Oc1cccc2cccnc12 -34.4%
Oc1ccc(-n2nnnc2SCc2c(F)cccc2Cl)cc1 0.316%
O=C(/C=C/Nc1ccccc1)c1cnc(-c2ccccc2)s1 37.6%
O=C(NN=Cc1ccccc1)c1ccccc1 55%
Brc1ccc(-c2nnc(-c3ccccc3)o2)o1 48.3%
CCCN(C(=O)CSc1nnc(N)s1)c1c(N)n(Cc2ccccc2)c(=O)[nH]c1=O -11.7%
COc1ccccc1-c1nnc(NC(=O)c2ccc3ncsc3c2)o1 -3.99%
COc1cc(OC)cc(-c2c(C#Cc3ccsc3)c3cc(-c4ccc(SC)cc4)ccc3n2C)c1 6.54%
O=C(CSc1ccc(-c2ccco2)nn1)Nc1cccc(F)c1 13.2%
CN(C(=O)c1cccc(NC(=O)Cc2ccc(NC(=O)C3CCCN(C(=O)C4CCCC4)C3)cc2)c1)C1CCC1 (stereo not given) -9.98%
COc1cc(/C=C/c2ccc(/C=C/c3cc(OC)c(OC)c(OC)c3)cc2)cc(OC)c1OC -15.7%
Cc1ccc2sc(NNC(=O)c3ccc4c(c3)OCCO4)nc2c1C -0.623%
Cc1cccc(NC(=O)Nc2cccc(Oc3c(F)c(F)c(F)c(F)c3F)c2)c1 16.2%
C=CC(COCc1ccccc1)N(CC(=O)OC)S(=O)(=O)c1cc(Br)ccc1OC (stereo not given) -10.3%

activation, active:
CCCn1nnc2sc3c(c2c1=O)CCC(C)C3 (stereo not given) 99.2%
O=C(Nc1ccc(Cl)cc1)/C(=C1\CCCN1)[N+](=O)[O-] 88.7%
O=C(OCc1ccccc1F)c1ccc2c(c1)OCCO2 126%
Brc1ccccc1/C=N/Nc1nc2ccccc2o1 81.1%
Cc1ccc(C(=O)NNC(=O)c2ccc3c(c2)OCCO3)cc1 109%
COC(=O)c1ccc(NCC(=O)c2ccccc2)cc1 146%
Cc1ccc(-c2noc(C3CCCN(C(=O)c4cccc(Cl)c4)C3)n2)o1 (stereo not given) 102%
Cc1ccccc1Nc1nc(-c2cccnc2)cs1 97.6%
CCc1c(C)c2ccc(OC3CCCCC3=O)cc2oc1=O (stereo not given) 92.6%
CCS(=O)(=O)Nc1ccc(C(=O)NCCSc2ccccc2)cc1 82.4%
CS(=O)(=O)N1CCc2nc(-c3ccccc3)sc2C1 92.1%
CC(C)CNC(=S)NC(=O)c1ccc(Cl)cc1 112%
